Binding signal data for 38 sequences are collected here from publication PMC3795721, “Screening for Protein-DNA Interactions by Automatable DNA-Protein Interaction ELISA”.

In the experiment the target is AT4G31550 (Arabidopsis thaliana, UniProt Q9SV15 228-325). The experiment in a line: DPI-ELISA; DPI-ELISA, streptavidin 384-well plate, 1-2 pmol biotinylated dsDNA per well, crude native E. coli extract, anti-His detection; buffer as in Brand et al. [46],; high values mean tight binding. The following applies: tags: C-terminal His (pET-DEST42); label: 5' biotin on forward strand; dsDNA, one strand shown. On the technique in general: ELISA stands for enzyme-linked immunosorbent assay.
Sequence of AT4G31550 (Q9SV15 228-325): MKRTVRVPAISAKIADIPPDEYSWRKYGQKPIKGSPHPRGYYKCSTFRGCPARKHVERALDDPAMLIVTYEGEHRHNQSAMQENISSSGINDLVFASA
Sequence AAAAAATACTCTTCCTCGTTCTTGGTAAAA registered a binding signal of 0.57 ± 0.127 absorbance.
As for AAAAAATCGGTACGCACCCCGGACTCAAAA, the figure is 0.73 ± 0.184 absorbance; as for AAAAAAGGCGTCTGACTGTAACTCGTAAAA, 1.43 ± 0.445 absorbance.
Turning to AAAAAATTAATCCATGCTTATGTCTGAAAA, the binding signal was determined as 0.71 ± 0.184 absorbance.
As for AAAAAACCTTCCCCCTCTTCTGCCTTAAAA, the figure is 0.665 ± 0.0354 absorbance.
As for AAAAAATTCCGCGTGTATGTGTACGTAAAA, the figure is 0.72 ± 0.212 absorbance; as for AAAAAATCCTGTTTGCGTTTGATTTTAAAA, 0.51 ± 0.099 absorbance.
With AAAAAAGGGTATACTCGCAGCCCCTAAAAA the figure was 0.51 ± 0.0849 absorbance.
Turning to AAAAAAATTTTTAGTTTTAATTTTGGAAAA, the binding signal came to 0.615 ± 0.106 absorbance.
With AAAAAAACGCTATATATTGGTGCTAGAAAA the figure was 0.695 ± 0.134 absorbance; with AAAAAAAAATTTCGAGCCTCGGCGTAAAAA, 0.49 ± 0.0849 absorbance.
The sequence AAAAAAGCTCGTCTCCGCCTCCTGCTAAAA came in with a binding signal of 0.785 ± 0.262 absorbance.
In turn, AAAAAAATCGTTGTTATCGTATTTATAAAA gave a binding signal of 0.565 ± 0.12 absorbance.
With AAAAAACAACTTGGAGGATTTACAGCAAAA the figure was 0.73 ± 0.141 absorbance; with AAAAAAGGTTGGTACGTCGAGTTCTTAAAA, 0.565 ± 0.163 absorbance; with AAAAAACCGAGTGTTGCCAGTTGCAGAAAA, 0.655 ± 0.0919 absorbance.
With AAAAAAAGTTGTACTTATTATACTTTAAAA the figure was 0.53 ± 0.113 absorbance; with AAAAAATAAGTAACCGAACGAAACTCAAAA, 0.75 ± 0.269 absorbance.
Turning to AAAAAAGGAAGTACTGACGATCTGGAAAAA, the binding signal worked out at 0.615 ± 0.148 absorbance.
As for AAAAAAGCGCGCCCGCACTGTTAATAAAAA, the figure is 0.635 ± 0.106 absorbance; as for AAAAAATCTGTTCTCGTTTCCCCTTCAAAA, 0.805 ± 0.262 absorbance; as for AAAAAACCAGCCTCAGTCCTGAACAAAAAA, 0.605 ± 0.0636 absorbance.
The sequence AAAAAATCCATGTTTAAGCTGGTCTCAAAA had a binding signal of 0.695 ± 0.148 absorbance.
AAAAAAATGTTCAAGCTCGATCTACAAAAA came in with a binding signal of 0.63 ± 0.127 absorbance.
AAAAAAGTCTGCGTCCTACCCCATTCAAAA came in with a binding signal of 1.04 ± 0.184 absorbance.
With AAAAAAAGTATCAAAGCCTAGGGCTGAAAA the figure was 0.605 ± 0.205 absorbance; with AAAAAAAAGCGTTACATCATATGGAAAAAA, 0.56 ± 0.0566 absorbance.
With AAAAAAAATTAGTCTCTTCGTCTCCCAAAA the figure was 0.575 ± 0.106 absorbance; with AAAAAACGTTGAACCTGGGCCTCAACAAAA, 1.39 ± 0.191 absorbance; with AAAAAACCTTACCTCATCCCTATCCCAAAA, 0.605 ± 0.134 absorbance.
The sequence AAAAAATAATATCGATACTCATGCCCAAAA returned a binding signal of 0.685 ± 0.134 absorbance.
As for AAAAAATGGTCGTCGTACTCGTGGTCAAAA, the figure is 2.96 ± 0.424 absorbance; as for AAAAAAGTCCCGCGCTAAGCTTTAAAAAAA, 0.615 ± 0.106 absorbance.
AAAAAAACAGCTCGGTGCCACTGTGGAAAA: the binding signal is 0.61 ± 0.0424 absorbance.
With AAAAAAATTGTATCATACTTCAGTTGAAAA the figure was 0.61 ± 0.0707 absorbance; with AAAAAATCTTCACCTCACTTCGGTTTAAAA, 0.67 ± 0.0566 absorbance.
As for AAAAAAGTACATGCGTAGATAATGTTAAAA, the figure is 0.59 ± 0.127 absorbance.
Turning to AAAAAAAACAAAACCTCCTAATAGCGAAAA, the binding signal amounted to 0.42 ± 0.113 absorbance.
